This is an account of results in the OligoGym collection.
Further: reference of the scale not given here.

The target in the first experiment is PHF15. The experiment is described as follows: pooled miR-30 sensor sort-seq; sequence = guide strand. As to conditions: shRNA.
Turning to TTGACCTCATCGTTGTCTGCTA, the sensor-assay potency score (higher = more potent) is -0.147.

In turn, TCTAACCCTCTCTAGGTCCTGC registered a sensor-assay potency score (higher = more potent) of 0.0914. As to TTCAATAAGTTTCATCTGCAGG, the sensor-assay potency score (higher = more potent) is -0.499.

Sequence TTGAACTTGACCTCATCGTTGT showed a sensor-assay potency score (higher = more potent) of 0.744. Regarding TTGTCTGCTAATATAGTCCGCA, the sensor-assay potency score (higher = more potent) is 0.0345.

TAGATGTCGCATGACTGTCAGT had a sensor-assay potency score (higher = more potent) of -1.14. The same measure, in the same setting: the figure for TACATCTGAGTCGCTCATCTCC is -0.519.

The target in another experiment is PHF19. The experiment is described as above. The following applies: shRNA.
As for TTTTCTTCTATAAACTCGCCTT, the sensor-assay potency score (higher = more potent) was -0.149. The same measure, in the same setting: the result for TTGCTTAGAGCTGCTGACCCTC reads -1.03. For TAAACTTTGAATTTCATCCAGC, the sensor-assay potency score (higher = more potent) was found to be 0.174. The same measure, in the same setting: the figure for TGAATCTTTTTGAAGGTGCAGA is 0.0337. In turn, TAGTTGGTGATAGATGACTTGA gave a sensor-assay potency score (higher = more potent) of -1.21. The same measure, in the same setting: the figure for TTTTATAACTGTTCAGAGCGTT is 0.145; for TTGTTCTTGACCTTCGCCAGGG it is 0.174; for TTCTTGATCTCCTTGCCGCAGA it is -0.66.

In turn, TTTATAACTGTTCAGAGCGTTG displayed a sensor-assay potency score (higher = more potent) of -1.51. The same measure, in the same setting: the figure for TTTGAAGTTGTTCTTGACCTTC is -0.341; for TTGAATTTCATCCAGCGTGAAG it is -1.1; for TAACATTGCAGCATCCGCAGGT it is 0.519.

The next experiment deals with PHF20. The description is as above. The following applies: shRNA.
TTTTAAACAGTCCACAACTTTG: the sensor-assay potency score (higher = more potent) is -1.74. On the same count and under the same terms, the result for TTGTGTGAGGACCCACACCTGG reads -1.15; that for TTCCTTGTCTTCCTTCTCGTTC, -0.88; that for TTGACAGTCTGAACTACTCCAT, -0.0489. On the same count and under the same terms, the figure for TTTGTTACTTCCACAGTCGAAA is -0.866; for TGACAGTCTGAACTACTCCATC it is -1.04. Still for that read-out and setting: the result for TAAACTTCTCTCGTTTATCAGG reads -1.02. Sequence TAAACTTATGGTCTAGGTCGAC came in with a sensor-assay potency score (higher = more potent) of -0.7. The same measure, in the same setting: the figure for TTAACTTTCCTTCTTTATCAGG is -0.815; for TTCTCAATGGAGTCCATCCTGT it is -0.423. Still for that read-out and setting: the figure for TTAATGGGACTTCACATCCTTT is -1.47; for TTGAATTTACAACTGTCTCCAA it is 0.401.

For another experiment, the target named is PHF23. The experiment is described as above. The following applies: shRNA.
Sequence TTAACTTCCGCTTCTTGCTCTT showed a sensor-assay potency score (higher = more potent) of 0.475.

With TTGCCATCTCTTCTTCTTCTTC, the sensor-assay potency score (higher = more potent) is -0.747. The same measure, in the same setting: the figure for TTCTTAATCTTAGCACAGGAGA is -1.04; for TACCATGATGTCCTCGTCCATG it is -1.2; for TTTTATAGACAACTGTCCCATT it is -0.805.

TTCAGAGTCTGTATCACTGGGG displayed a sensor-assay potency score (higher = more potent) of 0.423. On the same count and under the same terms, the figure for TATGCCAAAACAAAACTGCAGA is -0.479; for TTCTTGCTCTTCTTGATTCGAG it is -0.558; for TTCTCTTGGATGACTTTGCTTT it is -0.308.
